Experiment in all cases: NCI-60 one-dose screen, 48 h (100 = growth as untreated, 0 = no growth, -100 = all killed)
One experiment concerns K-562 leukemia. The following applies: 10 µM unless noted.
The next experiment concerns MALME-3M melanoma. The following applies: 10 µM unless noted.
The next experiment relates to MDA-MB-231 breast. The following applies: 10 µM unless noted.
The subject of another experiment is RXF 393 renal. To be noted: 10 µM unless noted.
The test system of another experiment is SF-268 CNS. To be noted: 10 µM unless noted.
Another experiment deals with SF-295 CNS. To be noted: 10 µM unless noted.
Another experiment has as its system SF-539 CNS. The following applies: 10 µM unless noted.
A further experiment relates to UACC-257 melanoma. The following applies: 10 µM unless noted.
The next experiment deals with M14 melanoma. The following applies: 10 µM unless noted.
The next experiment concerns HCT-15 colon. To be noted: 10 µM unless noted.
Another experiment concerns HT29 colon. The following applies: 10 µM unless noted.
The next experiment has as its system SNB-75 CNS. To be noted: 10 µM unless noted.
Another experiment concerns SNB-19 CNS. The following applies: 10 µM unless noted.
For a further experiment, the system named is U251 CNS. The following applies: 10 µM unless noted.
A further experiment relates to PC-3 prostate. To be noted: 10 µM unless noted.
The subject of a further experiment is SK-MEL-5 melanoma. To be noted: 10 µM unless noted.
A further experiment relates to UACC-62 melanoma. The following applies: 10 µM unless noted.
The next experiment deals with LOX IMVI melanoma. The following applies: 10 µM unless noted.
The next experiment deals with SK-MEL-28 melanoma. The following applies: 10 µM.
In the next experiment the test system is SK-MEL-2 melanoma. The following applies: 10 µM unless noted.

SMILES strings stand for the structures. Compounds without any hit were thinned out: in the full panel of roughly 83,000, 20% have a hit.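 Negative percent growth values reflect cell death: -40 means 40% of the cells present at the start died, and -100 means all died.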 Values without a mark were called inactive. Calls of active or inactive are those of the source. Rule for the calls: active = growth percent below 10; inactive = the rest.

With `COc1ccccc1N1C(=N)S/C(=C\c2ccc(OCc3ccccc3F)cc2)C1=O`, the growth in the experiment with K-562 leukemia is 62.2%; in the experiment on MALME-3M melanoma, 118%; with MDA-MB-231 breast, 51.4%; in the experiment with RXF 393 renal it was 65.8%; in the experiment on SF-268 CNS, 82%; in the experiment on SF-295 CNS it was 95.1%. The growth with SF-539 CNS was 106%; with UACC-257 melanoma it was 90.9%; with M14 melanoma, 70.7%; in the experiment with HCT-15 colon, 81.3%; in the experiment with HT29 colon, 108%; with SNB-75 CNS, 76%. Also, the growth was 90.9% in the experiment with SNB-19 CNS; 78.9% in the experiment with U251 CNS; 66.9% in the experiment with PC-3 prostate; 92.5% in the experiment with SK-MEL-5 melanoma; 63.7% with UACC-62 melanoma; 80.1% in the experiment with LOX IMVI melanoma. Also, the growth in the experiment with SK-MEL-28 melanoma is 95%.
On to `Cc1ccc2c(n1)C(=O)C(Oc1ccc(Br)cc1)=CC2=O`, for which the growth was 77% in the experiment with K-562 leukemia; 115% with MALME-3M melanoma; 91.1% in the experiment on MDA-MB-231 breast; 104% in the experiment on RXF 393 renal; 88.4% with SF-268 CNS; 103% with SF-295 CNS. The growth was 104% in the experiment on SF-539 CNS; 106% in the experiment with UACC-257 melanoma; 94.9% with M14 melanoma; 84.7% in the experiment on HCT-15 colon; 97.6% in the experiment with HT29 colon; 82.2% in the experiment on SNB-75 CNS. The growth is 96.6% in the experiment with SNB-19 CNS; 94.5% in the experiment on U251 CNS; 95% in the experiment with PC-3 prostate; 93.6% with SK-MEL-5 melanoma; 95.9% in the experiment with UACC-62 melanoma; 84.2% in the experiment on LOX IMVI melanoma. The figures for the growth in the experiment with SK-MEL-28 melanoma and with SK-MEL-2 melanoma were 116% and 91.7%, respectively.
With `O=C(CSc1nc2ccccc2c(=O)n1-c1ccccc1)Nc1ccc(C(=O)/C=C/c2ccc(Cl)cc2)cc1`, the growth in the experiment with K-562 leukemia is 90.8%; in the experiment on MALME-3M melanoma, 95.5%; in the experiment with MDA-MB-231 breast, 93.3%; with RXF 393 renal, 127%; in the experiment on SF-268 CNS, 115%; with SF-295 CNS, 105%. Moreover, the growth with SF-539 CNS is 113%; in the experiment with UACC-257 melanoma, 89.6%; in the experiment with M14 melanoma, 101%; in the experiment with HCT-15 colon it was 98.1%; in the experiment with HT29 colon it was 100%; in the experiment on SNB-75 CNS, 114%. Further, the growth with SNB-19 CNS is 96.1%; in the experiment with U251 CNS, 106%; with PC-3 prostate, 103%; in the experiment with SK-MEL-5 melanoma, 103%; in the experiment with UACC-62 melanoma, 86%; in the experiment with LOX IMVI melanoma it was 101%. For the same compound, the growth was 106% in the experiment with SK-MEL-28 melanoma and 99.9% in the experiment with SK-MEL-2 melanoma.
`O=C(NC1CCN(Cc2ccccc2)CC1)c1cc2nc(-c3ccc(Cl)s3)cc(C(F)(F)F)n2n1`: the growth in the experiment with K-562 leukemia is 5.49% (active); in the experiment on MALME-3M melanoma, -84.1% (active); in the experiment on MDA-MB-231 breast, 57.1%; in the experiment with RXF 393 renal, 94.8%; in the experiment with SF-268 CNS, 66.7%; in the experiment on SF-295 CNS it was -68.6% (active). In addition, the growth with SF-539 CNS is 2.96% (active); in the experiment with UACC-257 melanoma it was -65.5% (active); with M14 melanoma it was 48.7%; in the experiment with HCT-15 colon, 94.7%; with HT29 colon, -84.3% (active); with SNB-75 CNS, 35.6%. The growth is 101% with SNB-19 CNS; -86.9% (active) in the experiment on U251 CNS; 72.2% with PC-3 prostate; 89.1% in the experiment with SK-MEL-5 melanoma; 97.3% in the experiment with UACC-62 melanoma; 45.2% in the experiment with LOX IMVI melanoma. Moreover, the growth with SK-MEL-28 melanoma was -97.4% (active).
As to `O=c1oc2ccc(Cl)cc2c(=O)n1-c1ccc(I)cc1F`, the growth in the experiment with K-562 leukemia was 7.73% (active); in the experiment with MALME-3M melanoma, -29.2% (active); in the experiment on MDA-MB-231 breast, -20.5% (active); with RXF 393 renal it was -5.52% (active); in the experiment on SF-268 CNS, 8.08% (active); in the experiment on SF-295 CNS, -57.8% (active). Also, the growth is 2.55% (active) with SF-539 CNS; -16.9% (active) in the experiment with UACC-257 melanoma; 2.42% (active) in the experiment with M14 melanoma; 3.56% (active) with HCT-15 colon; 33.6% in the experiment with HT29 colon; -28.4% (active) with SNB-75 CNS. Also, the growth in the experiment on SNB-19 CNS is 18.6%; in the experiment with U251 CNS, -1.68% (active); with PC-3 prostate, 1.89% (active); in the experiment on SK-MEL-5 melanoma, -81.5% (active); in the experiment on UACC-62 melanoma it was -28.8% (active); in the experiment on LOX IMVI melanoma, 0.538% (active). In the experiment with SK-MEL-28 melanoma, the growth is 0.51% (active).
As for `C1CCN(c2nc(N3CCCCC3)nc(N3CCOCC3)n2)CC1`, the growth was 101% with K-562 leukemia; 100% in the experiment with MALME-3M melanoma; 93.9% with MDA-MB-231 breast; 107% in the experiment with RXF 393 renal; 105% in the experiment with SF-268 CNS; 111% with SF-295 CNS. Further, the growth is 113% in the experiment on SF-539 CNS; 97.1% in the experiment with UACC-257 melanoma; 113% in the experiment on M14 melanoma; 105% with HCT-15 colon; 88.2% in the experiment with HT29 colon; 81% with SNB-75 CNS. In addition, the growth in the experiment with SNB-19 CNS is 96.1%; in the experiment with U251 CNS it was 101%; in the experiment on PC-3 prostate it was 104%; in the experiment on SK-MEL-5 melanoma, 101%; in the experiment with UACC-62 melanoma, 93%; in the experiment on LOX IMVI melanoma, 98.7%.
As for `Clc1ncccc1Nc1ccc2nnc(-c3ccncc3)n2n1`, the growth in the experiment with K-562 leukemia is 66.8%; in the experiment with MALME-3M melanoma it was 98.5%; with MDA-MB-231 breast, 105%; in the experiment with RXF 393 renal it was 114%; in the experiment with SF-268 CNS, 93.3%; with SF-295 CNS it was 105%. Besides, the growth in the experiment with SF-539 CNS was 99.7%; in the experiment on UACC-257 melanoma it was 102%; in the experiment with M14 melanoma, 98.6%; in the experiment with HCT-15 colon it was 87.1%; in the experiment on HT29 colon it was 110%; in the experiment with SNB-75 CNS, 99.2%. Further, the growth in the experiment on SNB-19 CNS is 102%; in the experiment on U251 CNS it was 101%; in the experiment with PC-3 prostate, 102%; in the experiment with SK-MEL-5 melanoma, 104%; in the experiment with UACC-62 melanoma it was 106%; with LOX IMVI melanoma, 92.8%. For the same compound, the growth with SK-MEL-28 melanoma was 112%; in the experiment on SK-MEL-2 melanoma, 109%.
For `Nc1ncnc(N)c1NC(=O)c1ccc(OCc2ccccc2)cc1`, the growth with K-562 leukemia was 105%; in the experiment on MALME-3M melanoma, 102%; with MDA-MB-231 breast, 104%; in the experiment on RXF 393 renal it was 107%; with SF-268 CNS, 104%; in the experiment with SF-295 CNS it was 103%. In addition, the growth in the experiment with SF-539 CNS is 95.5%; in the experiment on UACC-257 melanoma, 104%; in the experiment with M14 melanoma, 108%; in the experiment on HCT-15 colon it was 99.5%; in the experiment on HT29 colon, 96.3%; in the experiment with SNB-75 CNS, 110%. Further, the growth in the experiment with SNB-19 CNS was 103%; in the experiment on U251 CNS it was 102%; in the experiment with PC-3 prostate it was 106%; in the experiment on SK-MEL-5 melanoma it was 102%; with UACC-62 melanoma, 99%; in the experiment with LOX IMVI melanoma, 110%. Further, the growth in the experiment on SK-MEL-28 melanoma is 117%.
